# This is a sample that favours compounds with a hit; in the whole collection about 19% have one here.
# TGFb inhibitor: blocks TGF-b signaling | HepG2 CAGA-GFP TGF-b/SMAD3 reporter, GFP fluorescence, 18 h; TGF-beta stimulated, 500 pg/mL final | Potency, µM (series often up to 46.1 µM), for the others: at the highest dose activity, negative = inhibition, usual class: inhibitors | 410,000 tested, 1.2% active | AID 588855; further: potency means the concentration at half of the fitted maximal effect; on the % scale 0 is the no-effect control and ±100 the full control effect; nearly all actives have a fitted effect of over 65% in size
#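 Per well, imaged GFP fluorescence of HEPG2 CAGA-GFP cells gives the signal; cells get compound, then TGF-beta (500 pg/mL final), 18 h at 37 degrees C; %Activity versus -TGF-beta and +DMSO controls.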
# DT40 TDP1 CPT: DT40-hTDP1 cell growth loss with CPT. Potency, µM (doses to about 46.2 µM), for inactives: at the top dose activity change, negative = growth inhibition, usual class: inhibitors. 420,000 tested, 12% active. AID 686979. chicken DT40 Tdp1-/-;hTDP1 cells + 20 nM CPT, ATP luminescence, 48 h; further: potency means the concentration at half of the fitted maximal effect; on the % scale 0 is the no-effect control and ±100 the full control effect; nearly all actives have a fitted effect of over 55% in size
#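 Cell growth measured by CellTiter-Glo luminescence after a minimum 48 h, 37 C compound exposure with 20 nM CPT in Tdp1-knockout DT40 cells stably expressing hTDP1, seeded 400/well; qHTS titration format.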
# DT40 TDP1 no CPT: qHTS for Inhibitors of human tyrosyl-DNA phosphodiesterase 1 (TDP1): qHTS in cells in absence of CPT; Potency, µM (doses to about 46.2 µM), inactives show top-dose activity change, negative = growth inhibition, most hits filed as inhibitors; 420,000 tested, 15% active; DT40 Tdp1-/- hTDP1 cells, no CPT, ATP luminescence, 48 h; further: potency means the concentration at half of the fitted maximal effect; on the % scale 0 is the no-effect control and ±100 the full control effect; nearly all actives have a fitted effect of over 55% in size
#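 Growth of hTDP1-complemented DT40 Tdp1-knockout cells is measured by ATP luminescence after at least 48 hr compound exposure at 37 °C, with DMSO substituting for the 20 nM CPT used in the parallel screen.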
# HepG2 viability: kills HepG2 cells in TGF-b inhibitor counter-screen; HepG2 CAGA-GFP viability, ATP luminescence, 18 h; Potency, µM (titrated, usually from 46.1 µM), without a hit: at the top dose activity change, negative = cytotoxicity, actives largely listed as cytotoxic; 410,000 tested, 0.76% active; AID 588856; further: potency means the concentration at half of the fitted maximal effect
#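 HepG2 CAGA-GFP cells (1000/well, DMEM with 1% FBS) received compound, then TGF-beta at 500 pg/mL final, and were incubated 18 hours at 37 degrees C. Viability was read by CellTiter-Glo luminescence. Media-only wells were set as complete cell-killing and DMSO as no toxicity.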
# IL-1B inflam inh: inhibitors of inflammasome signaling (IL-1 beta secretion); THP-1 LPS/ATP IL-1B secretion, AlphaLISA, 16 h; hits give low values; activity change, % at 57.5 µM; 360,000 tested, 4.7% active; AID 743279; in the data active means activity change below about -50%; inconclusive means mostly about -30% to -49%; further: on the % scale 0 is the no-effect control and ±100 the full control effect
#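 Secreted IL-1B measured by AlphaLISA bead assay after 16 h compound exposure of THP-1 cells; compounds (final up to 57.5 uM) added 1 h before LPS (250 ng/mL) and ATP (1.25 mM) stimulation; lower signal means less secretion.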
# TDP1 block: blocks human tyrosyl-DNA phosphodiesterase 1; Q9NUW8; recombinant TDP1, AlphaScreen DNA substrate cleavage; Potency, µM (series often up to 130 µM), inactives show at the top dose activity change, negative = inhibition, actives largely listed as inhibitors; 350,000 tested, 0.28% active; AID 485290; further: potency means the concentration at half of the fitted maximal effect; on the % scale 0 is the no-effect control and ±100 the full control effect; nearly all actives have a fitted effect of over 40% in size
# Target sequence (Q9NUW8 whole entry, looked up): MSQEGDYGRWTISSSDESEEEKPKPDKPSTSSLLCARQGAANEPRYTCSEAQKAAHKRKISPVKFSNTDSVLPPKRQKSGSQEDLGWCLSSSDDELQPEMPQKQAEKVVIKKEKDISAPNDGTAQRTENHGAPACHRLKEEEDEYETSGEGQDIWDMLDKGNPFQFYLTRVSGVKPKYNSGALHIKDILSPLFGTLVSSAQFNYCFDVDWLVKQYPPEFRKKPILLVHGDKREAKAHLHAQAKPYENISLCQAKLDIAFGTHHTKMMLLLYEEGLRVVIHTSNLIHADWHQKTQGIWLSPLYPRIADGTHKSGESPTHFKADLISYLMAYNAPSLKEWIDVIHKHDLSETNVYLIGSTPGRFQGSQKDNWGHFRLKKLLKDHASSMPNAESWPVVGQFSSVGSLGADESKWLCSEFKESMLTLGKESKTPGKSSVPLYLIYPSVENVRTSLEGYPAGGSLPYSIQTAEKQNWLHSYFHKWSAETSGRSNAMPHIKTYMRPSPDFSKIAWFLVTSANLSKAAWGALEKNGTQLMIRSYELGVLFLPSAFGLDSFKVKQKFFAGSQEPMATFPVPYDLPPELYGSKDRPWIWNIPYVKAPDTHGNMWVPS
#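 AlphaScreen read-out: signal falls as enzyme removes the 3' tyrosine-FITC from a 5'-biotinylated DNA oligo (15 nM, 5 min, RT). Enzyme was E. coli-made recombinant Tdp1 at 1 nM, exposed to compound for 15 min beforehand; beads 10 ug/ml, 10 min.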
# Numbers without * were called inactive; ? = inconclusive; / = no result given; [ ] = remark or other dose. Unless noted, the call rests on the fitted dose curve; in most records, active means well fitted curve in the direction sought with a large enough effect; inconclusive means small, poorly fitted or top-dose-only effect, or another doubt; inactive means no such curve, though single readings can be large; an effect the other way counts as inactive or inconclusive.
SMILES,TGFb inhibitor,DT40 TDP1 CPT,DT40 TDP1 no CPT,HepG2 viability,IL-1B inflam inh,TDP1 block
O=C(NC1CCCCC1)c1ccc2c(c1)N(Cc1ccccc1)C(=O)c1ccccc1S2,27%,-13%,-32%,4%,/,8%
CCC(=O)N1c2ccccc2CC1C(=O)NCCc1ccccc1C (configuration not stated),-18%,?,-21%,-46%,/,-4%
CC(CCC#N)[N+](=O)[O-] (configuration not stated),/,/,/,/,/,3%
Cc1ccc(C)c(-c2csc(N/N=C/c3ccco3)n2)c1,-18%,3%,?,4%,-17,9%
Cc1nc2cccnc2n1C1CCN(C(=O)Nc2ccccc2C(F)(F)F)CC1,4%,0%,6%,2%,/,-4%
CC(=O)Nc1ccc(NC(=O)C2(C)Cc3c(-c4cccc(NC(C)=O)c4)ccnc3O2)cc1 (configuration not stated),6%,13%,12%,0%,-3,/
Cc1ccc2cc(CN(c3ccccc3C)S(=O)(=O)c3ccccc3)c(=O)[nH]c2c1,-4%,?,?,-2%,21,0%
COc1ccc(CN2CCC(N(CCc3ccccc3)Cc3ccccc3)CC2)c(OC)c1,?,23µM*,23µM*,-49%,-94*,-3%
Cn1cc(C(c2ccccn2)c2cn(C)c3ccccc23)c2ccccc21,?,?,?,-3%,0,10%
COc1ccc(-c2ccc(CCC(=O)O)n2CC(C)C)cc1,?,?,21µM*,-4%,38,3%
CCc1ccc(CN(Cc2ccco2)c2cnc(S(C)(=O)=O)nc2C(=O)Nc2cccc(C)c2)cc1,?,13µM*,21µM*,-26%,/,4%
CCOCCCNC(=O)C(c1ccccc1)N(Cc1cccs1)C(=O)c1ccccc1O (configuration not stated),1%,-12%,?,0%,0,3%
COc1ccc2c(c1)c(=O)c(S(=O)(=O)c1ccc(F)cc1)cn2Cc1ccccc1Cl,9%,0.26µM*,0.23µM*,-15%,/,1%
CCOC(=O)c1ccccc1NC(=O)Cn1nnc2sc3c(c2c1=O)CCCC3,5%,-15%,1%,1%,/,0%
Cc1ccc(C(=O)N2CCN(C)CC2)cc1S(=O)(=O)N1CCCCCC1,0%,-16%,23%,9%,38,3%
O=C(CSc1nnc(-c2ccncc2)n1Cc1ccco1)N1c2ccccc2Sc2ccc(Cl)cc21,17%,15µM*,-21%,1%,-74*,0%
COc1ccc(C(=O)Cn2nnc(-c3ccccc3NC(=O)C3CCCCC3)n2)cc1,-7%,23µM*,?,-5%,19,5%
CCOc1ccccc1C=NNC(=O)C(=O)NN=Cc1ccccc1OCC,-2%,-25%,-18%,-11%,25,/
CCc1ccc2cc(C)cc(C)c2n1,-4%,-15%,-20%,5%,0,/
CCOC(=O)Cc1ccc(NC(=O)N(C(C)C)C2CCN(C(C)=O)CC2)cc1,-19%,1%,-2%,13%,/,3%
CN(C)c1ccc(N=Cc2nc(-c3ccccc3)oc2OC(=O)c2cccc(Br)c2)cc1,0%,?,16µM*,-12%,?,3%

# Compound activity from PubChem.
